# Source: PubChem BioAssay (NCATS)
# Records with an inconclusive call do not appear. Activity calls are given as the source filed them. Unless noted, calls come from the whole dose curve; as a rule, active = well fitted curve in the direction sought with a large enough effect; inconclusive = small, poorly fitted or top-dose-only effect, or another doubt; inactive = no such curve, though single readings can be large; an effect the other way counts as inactive or inconclusive.
# What was measured:
# [1] = molecular target: Cytochrome P450 2C9 (Homo sapiens) (UniProt P11712); test: Cytochrome P450 family 2 subfamily C member 9 (CYP2C9) small molecule antagonists: luciferase biochemical (cell-free) qHTS assay (AID 1645842; active = well fitted curve in the direction sought with a large enough effect in the repeat runs; an effect the other way counts as inactive or inconclusive; note: nearly all actives have a fitted effect of over 55% in size; note: potency is the fitted concentration of half-maximal effect)
# Chain of Cytochrome P450 2C9 (Homo sapiens) (P11712 whole entry, looked up): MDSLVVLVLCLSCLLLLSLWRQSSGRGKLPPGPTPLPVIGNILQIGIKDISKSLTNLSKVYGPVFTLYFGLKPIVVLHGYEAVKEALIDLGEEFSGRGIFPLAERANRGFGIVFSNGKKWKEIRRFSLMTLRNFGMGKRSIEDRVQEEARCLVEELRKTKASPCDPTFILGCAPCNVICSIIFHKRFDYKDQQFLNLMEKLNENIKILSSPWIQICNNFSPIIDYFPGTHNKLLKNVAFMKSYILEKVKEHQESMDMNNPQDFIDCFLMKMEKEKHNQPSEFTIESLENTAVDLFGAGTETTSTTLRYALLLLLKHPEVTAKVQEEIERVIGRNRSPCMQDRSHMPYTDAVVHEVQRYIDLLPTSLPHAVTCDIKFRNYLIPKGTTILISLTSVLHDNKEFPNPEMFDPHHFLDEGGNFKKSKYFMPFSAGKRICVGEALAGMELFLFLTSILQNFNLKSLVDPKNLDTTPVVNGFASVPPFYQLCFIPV
# In short: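 Luminescence, after 20 min with luciferin detection reagent, reflected CYP2C9 turnover during a 1 h NADPH-driven reaction at 37C. Enzyme-substrate mix contained 0.4% bovine serum albumin and was preincubated with compound 10 min at room temperature.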
# HaCat = test: Cytotoxic Profiling of Annotated Libraries Using Quantitative High-Throughput Screening (AID 1296008); settings: Five cell lines viability, CellTiter-Glo ATP luminescence, 48-72 h; max response: stronger effect = lower value; note: nearly all actives have a fitted effect of over 60% in size; note: potency is the fitted concentration of half-maximal effect; for max response: % is set by controls: 0 for no effect and ±100 for the full control effect
# In short: (§1)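 Compounds were pin-transferred onto cells and incubated 48 or 72 hr at 37 degree Celsius, 95% humidity. CellTiter-Glo was added, plates sat 10 min at room temperature, then ATP-coupled luminescence was imaged as the viability read-out.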
# [2] = P-glycoprotein substrates identified in KB-8-5-11 adenocarcinoma cell line, qHTS therapeutic library screen (AID 1346987); note: potency is the fitted concentration of half-maximal effect; nearly all actives have a fitted effect of over 65% in size
# In short: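 KB-8-5-11: colchicine-selected sub-line of KB-3-1 over-expressing P-gp; assay medium lacked colchicine. 72 h drug exposure at 37 degree C, CellTiter-Glo.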
# [3] = qHTS to identify inhibitors of the type 1 interferon - major histocompatibility complex class I in skeletal muscle: primary screen against the NCATS Mechanism Interrogation Plate v5.0 (MIPE) Libary (AID 1347411); note: nearly all actives have a fitted effect of over 65% in size; note: potency is the fitted concentration of half-maximal effect;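 for activity change, negative = inhibition: plate controls were vehicle for no effect and reference inhibitor for full effect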
# In short: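 Immortalized human C25cl48 myoblasts with HiBit knocked into endogenous HLA-B*08:01 were stimulated with 4.0 ng/ml IFN-beta and exposed to compounds (11-point 1:3 titration, top 46 uM final) for 24 hrs at 37 C; HiBiT lytic luminescence measured.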
# [4] = molecular target: Cytochrome P450 2D6 (Homo sapiens) (UniProt P10635); test: Cytochrome P450 family 2 subfamily D member 6 (CYP2D6) small molecule antagonists: luciferase biochemical (cell-free) qHTS assay (AID 1645840; active = well fitted curve in the direction sought with a large enough effect in the repeat runs; an effect the other way counts as inactive or inconclusive; note: nearly all actives have a fitted effect of over 55% in size; note: potency is the fitted concentration of half-maximal effect; for activity change, negative = inhibition: % is set by controls: 0 for no effect and ±100 for the full control effect)
# Chain of Cytochrome P450 2D6 (Homo sapiens) (P10635 whole entry, looked up): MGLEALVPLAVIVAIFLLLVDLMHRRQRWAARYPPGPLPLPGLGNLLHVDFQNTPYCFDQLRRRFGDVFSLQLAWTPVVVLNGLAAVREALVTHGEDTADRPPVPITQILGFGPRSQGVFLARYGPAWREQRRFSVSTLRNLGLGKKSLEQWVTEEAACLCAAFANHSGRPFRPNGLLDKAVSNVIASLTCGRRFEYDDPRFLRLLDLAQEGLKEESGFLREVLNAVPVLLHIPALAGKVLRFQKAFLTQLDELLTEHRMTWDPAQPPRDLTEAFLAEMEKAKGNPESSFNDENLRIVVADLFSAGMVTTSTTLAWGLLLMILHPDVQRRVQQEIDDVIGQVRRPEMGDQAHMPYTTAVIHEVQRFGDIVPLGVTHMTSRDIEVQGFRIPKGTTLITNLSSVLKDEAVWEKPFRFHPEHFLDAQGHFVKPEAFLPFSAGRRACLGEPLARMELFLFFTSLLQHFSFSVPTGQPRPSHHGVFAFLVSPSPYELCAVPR
# In short: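 P450-Glo luminescent screen: recombinant CYP2D6 enzyme–proluciferin substrate mix preincubated with compound 10 min at room temperature, then NADPH regeneration added for 1 h at room temperature. Detection reagent added for 20 min; luciferin light read as relative luminescence units.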
# [5] = Primary redox qHTS assay for identification of artifact compounds. (AID 1845223);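 note: 0% = DMSO and 100% = reference compound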
# In short: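 Amplex Red (25 uM) and HRP (250 mU/mL) in HBSS, with compounds for 15 min, then 250 uM DTT for 30 min, room temperature, dark. Fluorescence 525/598 nm read; normalized to DMSO and 10 uM DA3003; Hill fit.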
# [6] = qHTS drug screen for cell cycle checkpoint inhibitors in PARPi-resistant BRCA-mutant ovarian cancer cell lines. (AID 1963452; calls by dose curve); settings: PEO1/OlaR viability, CellTiter-Glo luminescence, 96 h, stronger effect = lower value
# In short: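 PEO1, PEO4 and PEO1/OlaR ovarian cancer cells, 600 per well, exposed 96 h at 37C to a dilution series. Viability read by CellTiter-Glo luminescence, normalized to DMSO and empty wells; activity summarized as Z-AUC.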
# [7] = qHTS assay to identify inhibitors of the type 1 interferon - major histocompatibility complex class I in skeletal muscle: Counter screen cell viability and HiBit confirmation (AID 1347412); settings: iHSKM muscle cells + IFN-b, HiBiT or CellTiter-Glo, 24 h; for activity change, negative = inhibition: at 45.9 µM (top of the series); note: potency is the fitted concentration of half-maximal effect; for activity change, negative = inhibition: % is set by controls: 0 for no effect and ±100 for the full control effect; for all read-outs here: nearly all actives have a fitted effect of over 60% in size
# In short: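 Human myoblast knock-in line, 4.0 ng/ml IFN-beta stimulation, 24 h compound treatment. Endpoints: HiBiT lytic luminescence (HLA-B level) and CellTiter Glo (ATP). Dosing 12 concentrations, 3-fold steps, 46 uM highest final.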
# SKOV3 = test: Primary qHTS to identify gynecologic anti-cancer compounds using libraries of approved drugs and bioactive compounds (AID 1345084); settings: Gynecologic cancer cell panel viability, ATPlite luminescence, 48 h; series mostly up to 57.5 µM; note: nearly all actives have a fitted effect of over 55% in size; note: potency is the fitted concentration of half-maximal effect
# In short: (§2)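 48 h compound exposure at 37 C, 5% CO2; five-point qHTS. ATPlite luminescence readout of cell ATP.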
# NIH3T3 = test: Cytotoxic Profiling of Annotated Libraries Using Quantitative High-Throughput Screening (AID 1296008); settings: Five cell lines viability, CellTiter-Glo ATP luminescence, 48-72 h; max response: stronger effect = lower value; note: nearly all actives have a fitted effect of over 60% in size; note: potency is the fitted concentration of half-maximal effect; for max response: % is set by controls: 0 for no effect and ±100 for the full control effect
# In short: as §1
# [8] = molecular target: Catechol O-methyltransferase (Homo sapiens) (UniProt P21964); test: Confirmatory Screen for Target Class Profiling of Small Molecule Inhibitors of Methyltransferases (AID 1745852; calls by dose curve); settings: MTase-Glo luminescence, SAH detection, recombinant enzyme; measured here: COMT max response; stronger effect = lower value
# Chain of Catechol O-methyltransferase (Homo sapiens) (P21964 whole entry, looked up): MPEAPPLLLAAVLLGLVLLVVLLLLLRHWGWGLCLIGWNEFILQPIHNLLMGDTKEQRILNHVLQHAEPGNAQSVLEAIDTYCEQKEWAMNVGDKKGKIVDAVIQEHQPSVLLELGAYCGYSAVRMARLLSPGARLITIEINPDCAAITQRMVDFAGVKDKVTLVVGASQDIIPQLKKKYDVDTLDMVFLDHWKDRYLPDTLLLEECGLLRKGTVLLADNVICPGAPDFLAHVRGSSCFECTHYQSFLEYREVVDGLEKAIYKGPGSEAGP
# [9] = molecular target: Guanidinoacetate N-methyltransferase (Homo sapiens) (UniProt Q14353); test: as above; settings: activity change, negative = inhibition: at 57.3 µM (top of the series) unless noted
# [10] = molecular target: Nicotinamide N-methyltransferase (Homo sapiens) (UniProt P40261); test: as above; settings: MTase-Glo luminescence, SAH detection, recombinant enzyme; measured here: NNMT max response; stronger effect = lower value
# Chain of Nicotinamide N-methyltransferase (Homo sapiens) (P40261 whole entry, looked up): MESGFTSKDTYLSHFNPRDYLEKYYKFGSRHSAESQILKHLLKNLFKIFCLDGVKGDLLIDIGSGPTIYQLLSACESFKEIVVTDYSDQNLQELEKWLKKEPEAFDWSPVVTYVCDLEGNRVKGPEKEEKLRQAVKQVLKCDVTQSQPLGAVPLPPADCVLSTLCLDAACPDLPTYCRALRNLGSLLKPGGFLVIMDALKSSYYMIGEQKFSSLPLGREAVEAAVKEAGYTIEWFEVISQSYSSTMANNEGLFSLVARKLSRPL
# [11] = molecular target: Phenylethanolamine N-methyltransferase (Homo sapiens) (UniProt P11086); test: as above; settings: MTase-Glo luminescence, SAH detection, recombinant enzyme; measured here: PNMT max response; stronger effect = lower value
# Chain of Phenylethanolamine N-methyltransferase (Homo sapiens) (P11086 whole entry, looked up): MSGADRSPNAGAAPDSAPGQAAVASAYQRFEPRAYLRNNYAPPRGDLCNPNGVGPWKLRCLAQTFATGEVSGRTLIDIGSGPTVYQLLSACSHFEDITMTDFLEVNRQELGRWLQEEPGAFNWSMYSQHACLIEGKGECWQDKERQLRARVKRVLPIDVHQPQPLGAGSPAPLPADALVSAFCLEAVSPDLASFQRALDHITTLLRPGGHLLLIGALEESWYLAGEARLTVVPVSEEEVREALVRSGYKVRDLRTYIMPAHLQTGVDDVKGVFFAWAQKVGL
# CAOV3 = test: Primary qHTS to identify gynecologic anti-cancer compounds using libraries of approved drugs and bioactive compounds (AID 1345084); settings: Gynecologic cancer cell panel viability, ATPlite luminescence, 48 h; series mostly up to 57.5 µM; note: nearly all actives have a fitted effect of over 55% in size; note: potency is the fitted concentration of half-maximal effect
# In short: as §2
# [12] = measured here: PEO1 parental Z-AUC
smiles,measurement,setting,value
CC(C)(C)c1ccc(CNC(=S)NCc2ccc(NS(C)(=O)=O)c(F)c2)cc1,Potency,[1],0.151 µM (active)
same,max response,HaCat,-44.1% (inactive)
CC1CCC(n2c3cnccc3c3cnc(Nc4ccc5c(n4)CCN(C(=O)CO)C5)nc32)CC1 (stereo unspecified),Potency,[2],5.8 µM (active)
same,"activity change, negative = inhibition",[3],-18.6% [at 8.44 µM] (inactive)
same,Potency,[4],inactive
same,Potency,[5],inactive
same,Z-AUC,[6],0.557 (inactive)
same,Z-AUC,[6]; [12],1.18
same,Z-AUC,[6]; measured here: PEO4 Z-AUC,0.34
same,max response,HaCat,-0.578% (inactive)
Oc1ccc(Nc2nc(-c3ccc(Cl)cc3)cs2)cc1,Potency,[5],inactive
same,Z-AUC,[6],-0.146 (inactive)
same,Z-AUC,[6]; [12],0.0588
same,Z-AUC,[6]; measured here: PEO4 Z-AUC,0.0633
same,max response,HaCat,-8.45% (inactive)
same,"activity change, negative = inhibition",[7]; HiBiT,-38.1% (inactive)
same,"activity change, negative = inhibition",[7]; Viability,7.19% (inactive)
CCCCn1ccc(N2CCC(c3ccccc3)CC2)c(Cl)c1=O,outcome,HaCat,inactive
CCN(CCCOc1ccc2c(Nc3cc(CC(=O)Nc4cccc(F)c4)[nH]n3)ncnc2c1)CCOP(=O)(O)O,Potency,[3],inactive
same,Potency,HaCat,2.06 µM (active)
same,Potency,SKOV3,15.8 µM (active)
CC(=O)c1c(OCCN2CCCCC2)c(OCCC(C)c2ccc(F)cc2)c2oc(C)nc2c1C (stereo unspecified),Potency,[2],20.6 µM (active)
same,Potency,[4],0.477 µM (active)
same,Potency,[1],19 µM (active)
same,outcome,HaCat,inactive
O=C(NC(NC(=S)Nc1ccc(F)c([N+](=O)[O-])c1)C(Cl)(Cl)Cl)C(c1ccccc1)c1ccccc1 (stereo unspecified),Potency,[5],inactive
same,max response,HaCat,-1.87% (inactive)
same,Potency,SKOV3,inactive
C=C1[C@@H](C2=CC(=O)OC2)CC[C@@]2(O)[C@@H]1CC1[C@H]2CC[C@@H]2C[C@@H](O[C@H]3O[C@@H](C)[C@@H](O[C@@H]4O[C@H](CO[C@@H]5O[C@H](CO)[C@@H](O)[C@H](O)[C@H]5O)[C@@H](O)[C@H](O)[C@H]4O)[C@H](OC)[C@H]3O)CC[C@]12C (stereo partly specified),Potency,[2],3.48 µM (active)
same,outcome,NIH3T3,inactive
COc1ccc2c(c1)C[C@H](C(=O)Nc1ccc(-c3cn[nH]c3)cc1OCCN(C)C)CO2,Potency,[1],4.25 µM (active)
same,activity,[8],-2.58%
same,"activity change, negative = inhibition",[9],-2.48% [at 9.47 µM]
same,activity,[10],-0.41%
same,activity,[11],0.522%
same,Potency,[5],inactive
same,outcome,HaCat,inactive
same,Potency,SKOV3,inactive
COc1cc(O)ccc1OCCNCC(O)COc1cccc2[nH]c3ccccc3c12 (stereo unspecified),outcome,HaCat,inactive
C=C(C)C(=O)O[C@H]1[C@H]2C(=C)C(=O)O[C@@H]2C[C@@H](C)/C=C\C(=O)[C@](C)(O)[C@@H]1OC(C)=O,Potency,[2],2.82 µM (active)
same,Potency,[5],inactive
same,Potency,NIH3T3,7.09 µM (active)
same,Potency,CAOV3,8.91 µM (active)
same,Potency,SKOV3,11.2 µM (active)
C=C1CC[C@@H]2[C@](C)(CO)[C@H](O)CC[C@@]2(C)[C@@H]1C/C=C1/C(=O)OC[C@@H]1O,outcome,HaCat,inactive
same,Potency,CAOV3,inactive
COCCOCCOc1ccc(C2=N[C@@](C)(C(=O)O)CS2)c(O)c1,max response,HaCat,-22.3% (inactive)
OCC(Cc1ccccc1)Nc1nc(Oc2ccc3c(c2)CCC3)nc2c1ncn2Cc1ccc(-c2ccccc2)cc1 (stereo unspecified),Potency,[5],inactive
same,Potency,HaCat,18.4 µM (active)
same,Potency,SKOV3,inactive
COc1cc(-c2cc(-c3ccc(N4CCNCC4)cc3)cnc2C)cc(OC)c1OC,Potency,[3],inactive
same,Potency,[4],inactive
same,Potency,[1],19 µM (active)
same,Potency,[5],inactive
same,outcome,HaCat,inactive
Cn1cc(-c2cnc3ccc4ccc(CS(=O)(=O)NCc5ccccn5)cc4c(=O)c3c2)cn1,Potency,[3],inactive
same,Potency,[1],inactive
same,activity,[8],-3.92%
same,Potency,[9],inactive
same,activity,[10],-3.63%
same,activity,[11],-3.14%
same,Potency,[5],inactive
same,Z-AUC,[6],-1.05 (inactive)
same,Z-AUC,[6]; [12],-0.542
same,Z-AUC,[6]; measured here: PEO4 Z-AUC,-0.899
same,max response,HaCat,-3.23% (inactive)
CCS(=O)(=O)N(Cc1cccnc1)c1cccc(-c2ccc(C#N)cc2)c1,Potency,[1],9.52 µM (active)
same,max response,NIH3T3,-19.5% (inactive)
CC1CCCC(SCC(O)C(=O)O)CC(=O)c2c(O)cc(O)cc2CC(=O)O1 (stereo unspecified),Potency,[5],inactive
same,max response,HaCat,-1.3% (inactive)
same,Potency,CAOV3,inactive
CC(C)[C@@H](C)/C=C/[C@@H](C)[C@H]1CC[C@H]2C3=CC=C4C[C@@H](O)CC[C@]4(C)C3=CC[C@]12C,outcome,HaCat,inactive
Cc1cc2nc(NCCCO)n(CC(=O)c3cc(C(C)(C)C)c(O)c(C(C)(C)C)c3)c2cc1C,Potency,[1],13.5 µM (active)
same,Potency,[5],inactive
same,max response,HaCat,-19.8% (inactive)
same,Potency,CAOV3,inactive
CC(C)CCC[C@@H](C)[C@H]1CC[C@H]2[C@@H]3CC=C4C[C@@H](OC(=O)NCCN(C)C)CC[C@]4(C)[C@H]3CC[C@]12C,Potency,[5],inactive
same,max response,HaCat,-22.1% (inactive)
same,Potency,SKOV3,22.4 µM (active)
C=CC(=O)Nc1cc(Nc2nccc(-c3cn(C)c4ccccc34)n2)c(OC)cc1N(C)CCN(C)C,Potency,[2],11.6 µM (active)
same,Potency,[3],8.29 µM (active)
same,Z-AUC,[6],-0.422 (inactive)
same,Z-AUC,[6]; [12],-0.39
same,Z-AUC,[6]; measured here: PEO4 Z-AUC,-1.1
same,Potency,HaCat,1.03 µM (active)
same,Potency,[7]; HiBiT,24.9 µM (active)
